In the library only some 4.3% were active in any assay of this set; here they are far more common.
DRD3 agonist: qHTS of D3 Dopamine Receptor Agonist: qHTS. D(3) dopamine receptor (Homo sapiens), P35462. D3R DiscoveRx beta-arrestin cells, luminescence, 90 min. max activation, %. hit rate 0.58% among 410,000; in the data active = max activation above about 30%
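Cells at 1500/well, incubated overnight, then treated with pinned compounds (dopamine as control) for 90 min at 37 degrees C. DiscoveRx reagent added for 30 - 60 minutes at room temperature; luminescence read.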
GLP1R ag: qHTS of GLP-1 Receptor Agonists; Glucagon-like peptide 1 receptor (Homo sapiens), P43220; hit rate 0.007% among 380,000; HEK293 GLP-1R CRE-luciferase, luminescence, 4-6 h; cells express a hypersensitive GLP-1R form; Potency, µM (doses to about 45.6 µM), actives largely listed as activators
Target sequence (P43220 whole entry, looked up): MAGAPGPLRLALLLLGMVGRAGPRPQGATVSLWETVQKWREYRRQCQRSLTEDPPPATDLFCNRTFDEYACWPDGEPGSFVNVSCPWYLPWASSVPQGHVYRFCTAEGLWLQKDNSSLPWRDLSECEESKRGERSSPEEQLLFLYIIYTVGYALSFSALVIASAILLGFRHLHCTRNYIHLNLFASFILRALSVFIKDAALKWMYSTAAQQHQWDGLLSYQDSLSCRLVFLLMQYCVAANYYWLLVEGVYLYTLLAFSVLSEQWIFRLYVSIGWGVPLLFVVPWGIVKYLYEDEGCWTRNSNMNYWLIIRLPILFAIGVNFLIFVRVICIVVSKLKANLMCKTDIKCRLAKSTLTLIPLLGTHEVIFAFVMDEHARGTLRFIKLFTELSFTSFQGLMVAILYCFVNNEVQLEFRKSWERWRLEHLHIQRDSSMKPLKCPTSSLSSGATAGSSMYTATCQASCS
GLP1R inv ag: qHTS of GLP-1 Receptor Inverse Agonists (Inhibition Mode); Glucagon-like peptide 1 receptor (Homo sapiens), P43220; HEK293 GLP-1R CRE-luciferase, luminescence, 24 h; GLP-1R form is constitutively active; Potency, µM (top dose mostly 38.3 µM), actives largely listed as inhibitors; hit rate 1.6% among 410,000; also: nearly all actives have a fitted effect of over 55% in size
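qHTS in 1536-well format: reporter HEK293 cells expressing constitutive GLP-1R activity in DMEM + 10% Nu serum, 24 hr with compounds at 37 deg C, luminescence read after 12 min with detection reagent.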
D3 antag: qHTS of D3 Dopamine Receptor Antagonist: qHTS; D3R cells, DiscoveRx beta-arrestin luminescence, antagonist mode; stronger effect = lower value; max response, negative = inhibition, %; hit rate 2.5% among 360,000; AID 652054, 2013; D(3) dopamine receptor (Homo sapiens), P35462; in the data active = max response below about -50%; inconclusive = no clear call, values can overlap the other calls
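Cells expressing the human receptor were seeded at 1500 cells/well, incubated overnight at 37 degrees C in 5% CO2, then exposed to library compounds with dopamine controls for 90 minutes at 37 degrees C before luminescent detection.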
Of the large screens only hits and unclear results are named; the others gave an inactive call. Unless noted, calls follow the shape of the dose curve; as a rule, active = well fitted curve in the direction sought with a large enough effect; inconclusive = small, poorly fitted or top-dose-only effect, or another doubt; inactive = no such curve, though single readings can be large; an effect the other way counts as inactive or inconclusive.

N/C(=N\OC(=O)CCC1CCCC1)c1cccnc1	none
Cc1cn([C@H]2C[C@H](O)[C@@H](CCC(=O)NCc3ccco3)O2)c(=O)[nH]c1=O	none
O=C(CCc1nnc(-c2ccc(-c3ccccc3)cc2)o1)N1CCCCC1	DRD3 agonist 32, GLP1R inv ag inconclusive
CN(C)CCCN(C(=O)c1ccc(S(=O)(=O)N(C)Cc2ccccc2)cc1)c1nc2cc3c(cc2s1)OCO3	GLP1R inv ag 7.08µM
O=C(Nc1ccc(Cl)cc1)Nc1ccccc1C(=O)O	GLP1R inv ag inconclusive
COc1ccccc1CN1CCN(Cc2nc(-c3ccc(C)cc3)oc2C)CC1	GLP1R inv ag inconclusive
Cc1cc(O)c(C(=O)/C=C/c2cccc([N+](=O)[O-])c2)c(=O)o1	none
Cc1ccccc1CNC(=O)c1cc2cccc3c2n1CC(C)S3 (stereo not given)	GLP1R inv ag 10µM (no result: GLP1R ag, D3 antag)
CCOc1cccc2sc(N(CCCN(C)C)C(=O)c3ccc(S(=O)(=O)N(CC)Cc4ccccc4)cc3)nc12	GLP1R inv ag 4µM
Cc1ccc(S(=O)(=O)N(C)c2ccc(C(=O)NCC(c3ccco3)N3CCCC3)cc2)cc1 (stereo not given)	GLP1R inv ag inconclusive
O=C(C1CCCCN1S(=O)(=O)c1ccccc1)N1CCN(Cc2ccccc2)CC1 (stereo not given)	D3 antag inconclusive
Nc1c2c(nc3ccc(Br)cc13)N(Cc1ccccc1)CC2	GLP1R inv ag inconclusive, D3 antag -58.8
CNC(=S)NC1CC2CCCC(C1)N2Cc1ccco1 (stereo not given)	none
COc1ccc(-c2cc3c(=O)n(CC(=O)NCc4ccc(Cl)cc4)ncn3n2)cc1	none
Cc1nc2ncnn2c(C)c1CCC(=O)NCCCN1CCN(c2cccc(Cl)c2)CC1	D3 antag -52
Cc1ccc(-c2c(C)n3c4c(=O)n(C)c(=O)n(C)c4nc3n2CCO)cc1	DRD3 agonist 45.6 (no result: GLP1R ag, D3 antag)
CC(C)Oc1cccc(C(=O)NC(=S)Nc2ccc(Cl)c(C(=O)O)c2)c1	D3 antag -87.6
COC(=O)c1[nH]c2ccccc2c1NC(=O)CN1CCN(c2cccc(OC)c2)C(C)C1 (stereo not given)	GLP1R inv ag 10µM
COc1ccc(N(CC(=O)N2CCN(c3ccc(Cl)cc3)CC2)S(=O)(=O)c2c(C)n[nH]c2C)cc1	GLP1R inv ag 11µM
COc1ccc(OC)c(NC(=O)Cn2c(=O)cc(-c3ccccc3)c3c(C)nn(C)c32)c1	none (no result: GLP1R ag, D3 antag)
C=CCN1CCN(C(=O)c2cc3c(s2)CCCC3)CC1	D3 antag -58
O=C(Nc1ccccc1)N(Cc1ccc(Cl)cc1)CC(O)C(F)(F)F (stereo not given)	GLP1R inv ag 10µM
CCc1ccccc1OCC(=O)NCC1COc2ccccc2O1 (stereo not given)	GLP1R inv ag inconclusive
N#C/C(=C(/O)c1ccco1)c1nc2ccccc2s1	D3 antag inconclusive
Cc1ccccc1S(=O)Cc1ccc(C(=O)NC2CC2)o1 (stereo not given)	none
CCCn1c(=O)sc2cc(NC(=O)c3ccc(OC)c(Br)c3)ccc21	GLP1R inv ag 10µM (no result: D3 antag)
COc1ccc(C(CNC(=O)c2oc3ccc(Cl)cc3c2C)N2CCCCC2)cc1 (stereo not given)	GLP1R inv ag inconclusive, D3 antag -103.3
O=C(NC(=O)N1CCN(c2cccc(Cl)c2)CC1)c1ccccc1	D3 antag -72
Cc1cc2oc3c(c(=O)c2cc1C)C(c1ccc(C(C)C)cc1)N(c1nc(C)c(C)s1)C3=O (stereo not given)	none (no result: GLP1R ag, D3 antag)
C=C1C(=C/C=C2\CCC[C@]3(C)[C@@H]([C@H](C)/C=C/[C@@H](O)C4CC4)CC[C@@H]23)C[C@@H](O)C[C@@H]1O	none (no result: GLP1R ag, GLP1R inv ag, D3 antag)
CCOC(=O)N1CCC(NC(=O)c2cccs2)CC1	none
CCc1ccc(S(=O)(=O)c2c[nH]c3cc(OC)c(OC)cc3c2=O)cc1	none (no result: GLP1R ag, D3 antag)
Cc1ccc(Nc2ncc(C(=O)Nc3ccc(F)cc3F)c3ccccc23)cc1Cl	none (no result: D3 antag)
CCn1c(SCc2ccc(F)cc2Cl)nnc1-c1nonc1NC(C)=O	none (no result: GLP1R ag, D3 antag)
Cc1ccc(-c2nc3sc(CCNC(=O)c4ccc(Br)o4)c(C)n3n2)cc1	GLP1R inv ag inconclusive (no result: D3 antag)
O=C(NCCCN1CCOCC1)c1cccc(S(=O)(=O)N2CCc3ccccc3C2)c1	GLP1R inv ag inconclusive, D3 antag -56.7
CNC(=S)N/N=C(\C)c1ccc(C)c(C)c1	GLP1R inv ag 3.55µM
Cc1cc(C)c2ccc(N)nc2c1O	GLP1R inv ag 13µM
CN(C)c1ccc(C(CNC(=O)COc2ccc(Cl)cc2)N2CCCC2)cc1 (stereo not given)	GLP1R inv ag 11.2µM
Cc1ccccc1NC(NC(=O)c1cccs1)C(Cl)(Cl)Cl (stereo not given)	GLP1R inv ag 7.94µM
CC(=O)c1ccc(S(=O)(=O)N(C)CC(=O)Nc2cc(C)on2)cc1	none
CCOC(=O)C(=CNc1cc(C)nn1-c1ccccc1)C(=O)OCC	DRD3 agonist 97.6
COc1ccc(CN(C(=O)c2cnccn2)C(C(=O)Nc2ccc(F)cc2)c2ccccc2)cc1 (stereo not given)	GLP1R inv ag 5.6µM
COc1ccc(S(=O)(=O)NCc2ccccn2)cc1OC	none
COCCN(C(=O)CCC(=O)Nc1nccs1)C(C(=O)NC(C)(C)C)c1ccc(F)cc1 (stereo not given)	none
CC(C)NC(=O)NC(=O)COC(=O)c1c2c(nc3ccccc13)CCC2	DRD3 agonist 36, GLP1R inv ag 10µM
Cn1c2ccccc2c(=O)c2ccc(-c3ccc4c(c3)OCO4)cc21	GLP1R inv ag inconclusive
COc1ccc(NC(=O)c2cc3ccccc3cc2O)cc1	D3 antag -61
Cc1ccc(C(=O)C2CCN(S(=O)(=O)c3ccc(C(=O)O)cc3)CC2)cc1	none
O=C(NCCC1=CCCCC1)c1ccc2c(c1)N(Cc1ccc(Cl)cc1)C(=O)c1ccccc1S2=O (stereo not given)	none (no result: D3 antag)
CC[C@@]1(C(=O)OC)N[C@H](CN(C)S(=O)(=O)c2ccc(C(C)(C)C)cc2)[C@@H]2C(=O)N(C)C(=O)[C@@H]21	DRD3 agonist 41
CC(NC(=O)c1ccc(-c2ccccc2)cc1)C(c1ccccc1)N1CCOCC1 (stereo not given)	GLP1R inv ag 2µM
Cc1nc2c(OCc3ccc(Cl)cc3Cl)cccn2c1N(C)Cc1cccs1	GLP1R inv ag inconclusive, D3 antag -71

Assay outcomes: PubChem BioAssay, National Center for Advancing Translational Sciences (NCATS)
